Data on 30 compounds can be found in PubChem BioAssay (NCATS).

Experiment [1] in a line: qHTS to identify inhibitors of the type 1 interferon - major histocompatibility complex class I in skeletal muscle: primary screen against the NCATS Mechanism Interrogation Plate v5.0 (MIPE) Libary (AID 1347411). Note: nearly all actives have a fitted effect of over 65% in size. Note: potency is the fitted concentration of half-maximal effect. The gist of the method:
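Cells were genome-edited human myoblasts carrying a HiBit tag on endogenous HLA-B. They were treated with IFN-beta (4.0 ng/ml) and titrated compounds (top 46 uM) for 24 hrs before lytic HiBiT detection.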

Experiment [2] concerns the target Calcium and integrin-binding protein 1 (Homo sapiens) (UniProt Q99828). The experiment can be described thus: Primary qHTS for Identification of Calcium Integrin Binding Protein 1 (CIB1) Competitor (AID 1508620). Note: potency is the fitted concentration of half-maximal effect. The procedure, abridged:
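Fluorescence polarization competition: CIB1-GST (1 uM final) preincubated with compound 15 min at room temperature, then FITC-labeled alphaIIb peptide (100 nM final) added for another 15 min. Polarization read at Ex 480/Em 540.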
In general terms: Quantitative high-throughput screening tests each substance at several concentrations.

Experiment [3] in a line: qHTS to identify inhibitors of the type 1 interferon - major histocompatibility complex class I in skeletal muscle: primary screen against the NCATS Pharmaceutical Collection (AID 1347407).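 Note: luminescence of HiBiT knocked into endogenous HLA-B as interferon-induced MHC class I level.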 The gist of the method: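 Immortalized human myoblasts (C25cl48) with HiBiT knocked into endogenous HLA-B*08:01 were stimulated with 4 ng/ml IFN-beta and treated with compounds (8-point, 1:5, top 46 uM final) for 24 h at 37 C; HiBiT lytic luminescence read.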

Experiment [4] addresses Protein phosphatase 1D (Homo sapiens) (UniProt O15297). The experiment can be described thus: RapidFire Mass Spectrometry qHTS Assay for Modulators of WT P53-Induced Phosphatase 1 (WIP1) (AID 1347424).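 Note: amount of dephosphorylated VEPPL-S-QETFS peptide product formed by WIP1.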 Note: potency is the fitted concentration of half-maximal effect. The procedure, abridged: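 WIP1 (10 nM final) was preincubated 1 h at room temperature with compounds in Tris-HCl pH 7.5, 30 mM MgCl2, TCEP, EGTA, BSA; 2 uM VEPPL-pS-QETFS phosphopeptide was added for 5 min, quenched with formic acid, and dephosphorylated product quantified by RapidFire MS.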

Experiment [5] in a line: Primary qHTS for inhibitors of La Crosse Virus (LACV) - induced cell death in SH-SY5Y cells (AID 1508616).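 Note: top concentration of the series differs between compounds; higher means more rescue of cells from virus-induced death.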 The gist of the method: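 Readout was luminescence from ATPLite 1step added after a 6-day LACV infection (0.01 MOI) of SH-SY5Y cells that had received pin-transferred compound 24 hr after seeding.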
The target of experiment [6] is Protein phosphatase 1D (Homo sapiens) (UniProt O15297). Put plainly: Rhodamine-PBP qHTS Assay for Modulators of WT P53-Induced Phosphatase 1 (WIP1) (AID 1347425). The procedure, abridged:
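Read-out: Rhodamine-PBP fluorescence (ex 525/em 598 nm) for released Pi, read each minute for 11 min after adding 10 uM VEPPL-pS-QETFS; signal taken as f1 minus pre-substrate f0. Enzyme 5 nM WIP1 with 1 hr room-temperature compound preincubation.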

Results filed as inconclusive are left out. Activity calls are given as the source filed them. Calls come from the whole dose curve; as a rule, active = well fitted curve in the direction sought with a large enough effect; inconclusive = small, poorly fitted or top-dose-only effect, or another doubt; inactive = no such curve, though single readings can be large; an effect the other way counts as inactive or inconclusive.

Chain of Protein phosphatase 1D (Homo sapiens) (O15297 whole entry, looked up): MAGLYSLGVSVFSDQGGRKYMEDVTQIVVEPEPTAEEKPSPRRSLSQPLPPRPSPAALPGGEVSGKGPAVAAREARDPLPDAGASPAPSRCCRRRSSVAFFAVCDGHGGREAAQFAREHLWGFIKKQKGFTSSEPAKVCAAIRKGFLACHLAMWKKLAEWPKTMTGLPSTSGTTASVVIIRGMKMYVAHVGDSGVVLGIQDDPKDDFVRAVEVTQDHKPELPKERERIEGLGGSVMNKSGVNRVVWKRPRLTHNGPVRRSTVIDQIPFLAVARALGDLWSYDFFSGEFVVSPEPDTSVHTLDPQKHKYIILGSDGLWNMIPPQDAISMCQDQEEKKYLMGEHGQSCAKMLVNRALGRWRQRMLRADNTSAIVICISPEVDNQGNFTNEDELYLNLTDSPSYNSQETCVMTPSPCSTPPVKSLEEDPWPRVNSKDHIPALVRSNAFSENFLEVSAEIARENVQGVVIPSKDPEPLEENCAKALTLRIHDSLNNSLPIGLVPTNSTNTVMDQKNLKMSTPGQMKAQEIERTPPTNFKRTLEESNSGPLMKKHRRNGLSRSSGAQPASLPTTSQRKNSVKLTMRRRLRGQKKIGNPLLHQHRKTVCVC
Chain of Calcium and integrin-binding protein 1 (Homo sapiens) (Q99828 whole entry, looked up): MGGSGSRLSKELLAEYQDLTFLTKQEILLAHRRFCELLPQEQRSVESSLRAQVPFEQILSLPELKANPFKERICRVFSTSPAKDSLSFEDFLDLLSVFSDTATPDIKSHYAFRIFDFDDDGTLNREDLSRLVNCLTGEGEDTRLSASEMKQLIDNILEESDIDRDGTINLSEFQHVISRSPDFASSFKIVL

Regarding `COc1ccc(N(C)c2nc(C)nc3ccccc23)cc1`, the Potency result in experiment [1] and in experiment [2] was “inactive” throughout.

On to `CO[C@H]1C[C@@H]2CC[C@@H](C)[C@@](O)(O2)C(=O)C(=O)N2CCCC[C@H]2C(=O)O[C@H]([C@H](C)C[C@@H]2CC[C@@H](OP(C)(C)=O)[C@H](OC)C2)CC(=O)[C@H](C)/C=C(\C)[C@@H](O)[C@@H](OC)C(=O)[C@H](C)C[C@H](C)/C=C/C=C/C=C/1C`, for which the Potency in experiment [1] was 18.6 µM (active). In addition, in experiment [2], the Potency result is “inactive”.

For the compound `O=C(/C=C/c1cccc(S(=O)(=O)Nc2ccccc2)c1)NO`, the Potency in experiment [1] is 2.34 µM (active). For the same compound, the Potency result in experiment [2] was “inactive”.

Consider `CCCN1CCN(c2ccc(C(=O)NC3(C(=O)NCC#N)CCCCC3)cc2)CC1`, for which the Potency result in experiment [1] and in experiment [2] was “inactive” in each case.

Take `Cc1ccc(N)cc1O`: the result in experiment [3] and in experiment [5] was inactive. Besides, the Potency in experiment [4] was 44.7 µM (active).

For `COC(=O)N(C)c1c(N)nc(-c2nn(Cc3ccccc3F)c3ncccc23)nc1N`, the Potency entry in experiment [1] and in experiment [2] was “inactive” in each case.

For `CCOCc1nc2c(N)nc3ccccc3c2n1CC(C)(C)O`, the Potency entry in experiment [1] and in experiment [2] was “inactive” throughout.

Take `COc1cc2ncnc(Nc3cccc(Cl)c3F)c2cc1OC(=O)N1CCN(C)C[C@H]1C`: the Potency result in experiment [1] and in experiment [2] was “inactive” throughout.

As to `Cc1ccc(-c2ccc3c(ccc4sc5c(c43)NC[C@@H](C)NC5=O)n2)cn1`, the Potency in experiment [1] was 18.6 µM (active). The Potency result in experiment [2] was “inactive”.

Turning to `CC(C)c1cc(CNc2nc(Nc3cc(C4CC4)[nH]n3)cc(N3CCN(C)CC3)n2)on1`, the Potency in experiment [1] is 0.523 µM (active). The Potency result in experiment [2] was “inactive”.

Turning to `CCN1CCN(Cc2ccc(Nc3ncc(F)c(-c4cc(F)c5nc(C)n(C(C)C)c5c4)n3)nc2)CC1`, the Potency in experiment [1] was 10.4 µM (active). Further, in experiment [2], the Potency result was “inactive”.

Regarding `Cc1nc([C@](C)(O)CO)sc1-c1cnc(N)c(O[C@H](C)c2cc(F)ccc2-n2nccn2)c1`, the Potency entry in experiment [1] and in experiment [2] was “inactive” each time.

With `FC(F)(F)c1ccc(Nc2nc(-c3c(C(F)(F)F)nc4ccccn34)cs2)cc1`, in experiment [1], the Potency was 4.66 µM (active). Further, the Potency entry in experiment [2] is “inactive”.

For the compound `CCNCc1nc2c(N)nc3ccccc3c2n1CC(C)(C)O`, the Potency entry in experiment [1] and in experiment [2] was “inactive” in each case.

Turning to `Cc1c(F)cc(C(=O)NC2CC2)cc1-c1c(F)cn2c(C(C)(C)C)nnc2c1F`, the Potency result in experiment [1] and in experiment [2] was “inactive” each time.

As for `CCO[C@@H]1OC(=O)C[C@@H]1NC(=O)[C@@H]1CCCN1C(=O)[C@@H](NC(=O)c1ccc(N)c(Cl)c1)C(C)(C)C`, the Potency result in experiment [1] and in experiment [2] was “inactive” throughout.

As for `CC1=C(CO)C(=O)O[C@@H]([C@@H](C)[C@H]2CC[C@H]3[C@@H]4C[C@H]5O[C@]56[C@@H](O)C=CC(=O)[C@]6(C)[C@H]4CC[C@]23C)C1`, the Potency in experiment [1] was 0.466 µM (active). Further, the Potency entry in experiment [2] is “inactive”.

For the compound `COc1cc(C(=O)NC2CCN(C)CC2)c(F)cc1Nc1ncc2c(n1)N(C1CCCC1)CC(F)(F)C(=O)N2C`, in experiment [1], the Potency was 14.7 µM (active). Besides, the Potency result in experiment [2] was “inactive”.

On to `Cc1ccc(NC(=O)c2ccc(CN3CC[C@H](N(C)C)C3)c(C(F)(F)F)c2)cc1Nc1nccc(-c2cncnc2)n1`, for which, in experiment [1], the Potency is 16.1 µM (active). Further, in experiment [2], the Potency result is “inactive”.

With `Nc1ccccc1N`, the outcome in experiment [3] and in experiment [6] was inactive. Further, the Potency result in experiment [4] was “inactive”. Besides, the Potency in experiment [2] was 100 µM (active).

As for `O=C(O)c1ccccc1NCCc1ccccc1`, the call in experiment [3], in experiment [6] and in experiment [5] was inactive. In addition, the Potency result in experiment [4] and in experiment [2] was “inactive” throughout.

For the compound `O=C(O)c1c(O)c(-c2ccccc2)nc2ccccc12`, the call in experiment [3], in experiment [6] and in experiment [5] was inactive. In addition, the Potency entry in experiment [4] and in experiment [2] was “inactive” in each case.

For `C[C@H](Nc1ncnc2nc[nH]c12)c1cc2ccc(F)cc2nc1-c1ccccn1`, the Potency result in experiment [1] and in experiment [2] was “inactive” in each case.

As for `Cc1cc(O)c(-c2ccc([C@@H](C)CN(C)C)cc2)c2c1[nH]c(=O)c1sccc12`, the Potency in experiment [1] is 0.104 µM (active). Further, the Potency result in experiment [2] is “inactive”.

As for `COc1ccc(C(=O)C2CCN(CC(=O)N(Cc3nc4c(c(=O)[nH]3)COCC4)CC3CC3)CC2)cc1`, the Potency entry in experiment [1] and in experiment [2] was “inactive” throughout.

In the case of `COCCN1CCN(Cc2ccc(-c3n[nH]c4c3C(=O)c3c(NC(=O)NN5CCOCC5)cccc3-4)cc2)CC1`, in experiment [1], the Potency was 0.208 µM (active). Moreover, the Potency entry in experiment [2] is “inactive”.

`Cc1[nH]nc(C(F)(F)F)c1Cc1sc2c(c1C(=O)N1C[C@](C)(O)CO1)c(=O)n(C)c(=O)n2C(C)C`: the Potency result in experiment [1] and in experiment [2] was “inactive” each time.

Consider `Cc1cccc(Oc2cnc(=O)[nH]c2)c1`, for which the Potency entry in experiment [1] and in experiment [2] was “inactive” each time.

On to `CCOc1cc(C(=O)N2CCC(N3CCN(C)CC3)CC2)ccc1Nc1ncc2c(n1)N(C1CCCC1)c1ccccc1C(=O)N2C`, for which the Potency in experiment [1] is 23.4 µM (active).

Regarding `CCOCCOC(=O)/C=C/c1ccc(OC)cc1`, the call in experiment [3] and in experiment [6] was inactive. Further, the Potency entry in experiment [4] and in experiment [2] was “inactive” throughout.
